Screening results (PubChem)
Abeta yeast res = qHTS for compounds that reverse cellular toxicity of Amyloid beta (A-beta) peptide in yeast: Primary Screen; AID 1347071, 2019; Potency, µM (top dose mostly 46.1 µM), usual class: activators; 0.063% of 410,000 active; yeast expressing A-beta42, growth rescue, OD600, 48 h; response scale: 0% DMSO, 100% iron-clioquinol control; note: nearly all actives have a fitted effect of over 55% in size
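Yeast growth medium received pinned compounds, then yeast cells expressing toxic A-beta were added; plates incubated at 30 C for 48 hr. Growth read as absorbance at 600 nm, normalized to DMSO and equimolar FeCl3 plus clioquinol controls.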
TDP-43 yeast inh = qHTS of TDP-43 Inhibitors; TDP-43 expressing yeast growth rescue, BacTiter-Glo, 24 h; Potency, µM (titrated, usually from 46.1 µM), actives largely listed as activators; 1.8% of 410,000 active; note: nearly all actives have a fitted effect of over 50% in size
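Galactose-induced TDP-43 yeast, OD600=0.02, compound pinned; 24 hr, 30 deg C; BacTiter-Glo luminescence for growth. Inhibitors of TDP-43 toxicity read as activators.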
aSyn rescue = qHTS of alpha-syn Inhibitors; AID 652106, 2013; Yeast expressing alpha-synuclein, growth rescue, BacTiter-Glo, 24 h; 0.14% of 370,000 active; Potency, µM (top dose mostly 46.1 µM), hits mostly activators; note: nearly all actives have a fitted effect of over 65% in size
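Readout is rescue of growth in alpha-synuclein-expressing yeast, so inhibitors of toxicity appear as activators. Growth after 24 hr at 30 deg C in galactose medium is quantified by luminescence.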
FUS suppressor = qHTS for Suppressors of FUS Proteinopathy: Primary screen using FUS-linked yeast assay | S. cerevisiae FUS-expressing, growth rescue, OD600, 24 h | Potency, µM (highest dose often 76.6 µM), actives largely listed as activators | 0.24% of 390,000 active | AID 1347120, 2019; note: nearly all actives have a fitted effect of over 55% in size
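Quantitative HTS measuring growth restoration of FUS-toxic yeast. Galactose-induced cells (OD 0.005) were exposed 24hr at 30C to compounds at several concentrations, then absorbance at 600 nm was recorded.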
Numbers stand for hits; . = inactive; ? = inconclusive; / = not tested or not shown; [ ] = another dose, or the depositor's remark. Only some compounds are listed: those with a hit (about 2.1% of all), similar ones and a draw of the others. Calls come from the whole dose curve; as a rule, active = well fitted curve in the direction sought with a large enough effect; inconclusive = small, poorly fitted or top-dose-only effect, or another doubt; inactive = no such curve, though single readings can be large; an effect the other way counts as inactive or inconclusive.

SMILES	Abeta yeast res	TDP-43 yeast inh	aSyn rescue	FUS suppressor
COc1ccc2c(c1OC)C(=O)N1N=C(c3ccc(Cl)cc3)CC21 (stereo not drawn)	.	35µM	.	.
Cc1ccc(C2CCN(C(=O)Nc3ccc(Cl)c(Cl)c3)C2)cc1 (stereo not drawn)	.	?	/	.
NNC(=O)c1ccc(COc2ccc3ccccc3c2)cc1	.	16µM	.	.
COc1ccc(CCC(=O)N2CCN(c3cccc(C)c3C)CC2)cc1	.	?	.	.
O=C(/C=C/c1cccc([N+](=O)[O-])c1)c1ccco1	.	6.31µM	.	.
CCOc1ccc(CCNCc2c(C(=O)O)n(Cc3ccc(C)cc3)c3cc(OC)ccc23)cc1	.	.	/	.
O=C(Nc1ccc(Cl)c(Cl)c1)N1CCSCC1	.	13µM	.	.
Cc1ccc(C)c(NC(=O)c2cc(S(=O)(=O)N3CCCc4ccccc43)ccc2F)c1	.	.	/	.
COc1ccc(Cn2c(=O)sc3ccccc3c2=O)cc1	.	11.2µM	?	.
S=C1SCN(Cc2cccs2)CN1Cc1cccs1	.	11.2µM	.	.
COc1ccc(-c2sc3ccc(OC)cc3c2C#CCCO)cc1	.	22µM	.	?
CCn1c(CN2CCC(C)CC2)nc2cc(NC(=O)COc3ccc(Cl)c(C)c3)ccc21	.	.	/	.
Cc1ccc(Nc2ncccc2C(=O)NCc2cccs2)c(C)c1	.	11µM	/	.
CCc1cccc(NC(=O)c2cccc3c2C(=O)N(CC2CCCO2)C3)c1 (stereo not drawn)	.	17.8µM	.	.
CCOc1ccccc1C(=O)N(Cc1cccs1)c1ccc(Cl)cc1	.	22µM	/	.
Cc1cccc(NC(=S)N2CCC(c3nc4ccccc4o3)CC2)c1	16µM	.[0.397 µM]	.	?
O=C(c1ccc(F)cc1)N1c2ncnn2C2(CCCCC2)[C@@H]2CCCC[C@@H]21	.	?	/	.
N/C(=N\OC(=O)c1ccc(Cl)c(Cl)c1)c1cccc(CSc2ccccn2)c1	.	11µM	.	.
COc1ccc2oc(C)c(C(=O)c3ccc([N+](=O)[O-])cc3)c2c1	.	22µM	.	/
N#C/C(=C/c1ccc(N2CCCCC2)o1)c1cccc(F)c1	.	.	.	32µM
CC(=O)Nc1ccc(S(=O)(=O)Nc2nc3ccccc3nc2N2CCOCC2)cc1	.	.	.	.
COc1cc(NC(=O)c2cnc3c(-c4ccc(F)cc4)c(C)nn3c2C)cc(OC)c1	.	.	/	.
O=C(Oc1ccc(Cl)c2cccnc12)c1ccco1	.	31.6µM	.	.
CCn1c2ccccc2c2cc(/C=C3/C=Cc4ccccc43)ccc21	/	/	.	/
Cc1cccc(C(=O)N2CCC(n3nnc4cc(F)ccc43)CC2)c1	.	22.4µM	.	.
SMILES	Abeta yeast res	TDP-43 yeast inh	aSyn rescue	FUS suppressor
CCn1c(=O)c2sccc2n2c(CCC(=O)Nc3ccc(F)cc3)nnc12	.	.	/	.
Cc1ccc(CNC(=O)Cn2ccn(-c3ccc(C)c(C)c3)c(=O)c2=O)cc1	.	.	/	.
COc1ccc(Cn2c(=O)c3oc4ccccc4c3n(Cc3ccc(Cl)cc3)c2=O)cc1	.	.	/	.
COc1cc(-c2cc3nc(NCc4cccs4)ccn3n2)cc(OC)c1OC	.	35.5µM	.	.
O=C(NC(=S)Nc1ccccc1Br)C1CCCC1	?	15.8µM	.	.
COc1ccc([N+](=O)[O-])cc1NC(=S)NC(C)=O	.	.	.	.
CCOc1ccccc1NC(=O)c1nnn(CC(=O)Nc2ccc(OC)c(OC)c2)c1N	.	.	/	.
O=C(NCc1ccc2c(c1)OCO2)c1ccc(COc2cccc(Cl)c2)o1	?	14µM	?	.
CCc1n[nH]c(=S)n1/N=C/C(C)=C\c1ccccc1	.	.	.	.
Cc1ccc(S(=O)(=O)C(CNC(=O)c2ccc(C(F)(F)F)cc2)c2ccco2)cc1 (stereo not drawn)	.	.	/	?
Cc1ccccc1C(=O)Nc1nc(-c2ccc(Br)cc2)ns1	.	.	/	.
O=C(c1cnc(Cl)c(Cl)c1)N1CCC(Cc2ccccc2)CC1	.	12.6µM	.	.
COc1ccc(NC(=O)C2CC(c3c(F)cccc3Cl)=NO2)cc1 (stereo not drawn)	.	12.6µM	.	.
O=C(NCc1ccco1)c1ccc2c(c1)N(Cc1cccc(Cl)c1)C(=O)c1ccccc1S2=O (stereo not drawn)	.	.	/	.
